Measured values published in the supplement of paper PMC10105736.
Unmarked numbers belong to inactive results.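 The calls were made as follows: active = MAPPIT score above the 99th percentile of random reference set scores in the same batch; inactive = at or below it.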

How the values were obtained:
Assay in all cases: MAPPIT interaction score (arbitrary units); higher = stronger binary interaction signal, active = hit call of the paper
CG5662 = settings: MAPPIT configuration: N-N; pair source set: screen_2
CG5062 = settings: MAPPIT configuration: N-N; pair source set: Curagen_low_conf
slmo = settings: MAPPIT configuration: N-N; pair source set: Curagen_high_conf
CG5854 = settings: MAPPIT configuration: N-N; pair source set: Curagen_high_conf
Zip88E = settings: MAPPIT configuration: N-N; pair source set: Lit-BS-16
CG4884 = settings: MAPPIT configuration: N-N; pair source set: Finley_Y2H
CG4707 = settings: MAPPIT configuration: N-N; pair source set: Curagen_high_conf
CG5708 = settings: MAPPIT configuration: N-C; pair source set: screen_4
Polr3F = settings: MAPPIT configuration: N-C; pair source set: screen_3
hale = settings: MAPPIT configuration: N-N; pair source set: screen_1
pasi2 = settings: MAPPIT configuration: N-N; pair source set: Lit-BS-16
CG4853 = settings: MAPPIT configuration: N-N; pair source set: Curagen_low_conf
CG4860 = settings: MAPPIT configuration: N-N; pair source set: Curagen_high_conf
CG5174 = settings: MAPPIT configuration: N-N; pair source set: Curagen_high_conf
CG4789 = settings: MAPPIT configuration: N-N; pair source set: Lit-BS-16
PVRAP = settings: MAPPIT configuration: N-N; pair source set: Lit-BS-16
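Also: HEK293T cells with Epo stimulation, STAT-responsive firefly luciferase reporter, fold induction versus unstimulated cells divided by the larger fold induction of two negative controls lacking either bait or prey.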

B1: CG9393 (protein)
chain: MEMQLGAMLYVYKGEYGLPSIDFECLRALCLLRFTRCPMDVQTSSNPLRSGAGKLPYLQIGNQKFAGYRQIKRVLDLEGYPIDAHLSTKQKHLSTAYANWVFTNLHAYYHYFLFGEPHNFDTTTRGLYAKRTPFPFNFYYPSSYQREACDVVQVMAGFDVNDKLDKHEGDYLVVNAKKVVNLLSRKLGRKVWFFGDTYSEFDAIVYSYLAIIFKIALPNNPLQNHIKGCQNLVNFINRITKDIFRIEGYSSVKLTKTPSGTEASLTASERKFLDSELNTKIVAGVGAVLAMGAFAAWRGIYNQLTTRSSTDYDGIDYEDDEMEEGLD
MAPPIT interaction score (CG5662): 4.82 (active)

B2: IntS10 (protein)
chain: MPSQEENELYMVKEAQRLRKSDPCAAMAWIITAKTLYPNAFNLQYEAYLLERDAQNYEEAAKCFSAIATNFQNQHTELWQEINSLTNALRNENETTPEHEFYVKMYKHLTPEVQHNIFMHTINHSADNLERIYIYILMFNKFPKSAITQAPRLLEMLAEGMKTEPDLYQRILVEEVLPMIQNKPPELSPNLACRLYTSSLEFYLRQIMDESDTADAWKNIFKVLMICGQMMGWEPFLPFSKHVNQNVYWEKLVDILSGSPAGSSQVLFYATTLFIYSLHGYIRNCKLRIEDADVTHVLVEGFMEWSPEGDGSEVPSMEPPKFSLTTAISPELSKAFLHAAQCWQLLNTDQFQRDFSQLMLALPLAPWISRFLFDLAIYFGHRDEANKLMADMTTQSSLVQSLQILSLNLMQGSMTLQGFQCILKILSELPTTQGQLLENMSLKGHRHMVFLPLTRSALVQYCVGAIISRLSRKVFEPNVPDRLLGDILVLQQLNLLNDVLLTQQIFNLIKQRKSFNLRTLSTYIINIDLLEELSHIWNSQQEDNFELTSSPNSSGTPTATTVAGGSQSRRIGTRGADKGARDEFRAITRQQIARCNENVITLLANFINQEHLMLAQHIFGISQPVETIVIK
MAPPIT interaction score (CG5062): -0.102 | MAPPIT interaction score (slmo): 1.15

B3: pip (protein)
chain: MSLNAERSYKMKLRDVENAFKYRRIPYPKRSVELIALLAISCTFFLFMHTNKLNSRLKEMEVKLQPSEFSALGLTGNHISGHDAGKHDDINTLHGTYQYLKSTGQKVGYNVHDRRSSEEQLRTPTAHGHHHDHHSHHHHMHQQEKIDGHKHKASHDKQLAVPDNKHKEDEVHYEDDEDEVEENDDDLANDVGTTDSEGFNFKADLLNNTKYAEVDFVFFNRVPKVGSQSLMELMARLGKINGFTHARNKGSAHETIVMNKQRQNDLIADLLTRPKPHIYSQHIAYINFTRFHLPKPIYINLIRDPIDRIISWHYYIRAPWYYRDMQAKLGENAIPMPSEEFMNLDLDTCVRNHDPHCTFTQMQIKNPVGDHRRQTLFFCGMNQKLCMPFNSEAAMQKAKRTVETEYAVVGTWEDTNITLSVLEAYIPRYFRNAKVAYYLGKDRLSRVNRNNVTRIVSDETRLILRKNLTNEIEFYEFCKQRLYLQYAALSHGKRFGEDDYLLVPEQQNEYNEDY
MAPPIT interaction score (CG5854): -0.136 | MAPPIT interaction score (Zip88E): 0.425

B4: nudE (protein)
chain: MESPPMFNSVEDECRYWKERSKQYHKEWTDVKQEYDEFVEQSREMEIEMDATLDQKQSIIKDLTAKLTMFERENESLKLKLESHGIDMSNMEKQLETVKKDRDTMKVYLRQLEQKNDDLERAHRILNESIENFEKMLDQAYEKNALLELEVDEKGLLQEKLQRLMDETRDLKQELNVKSRFTPVVNGTSVPTANDTNTVNSSMNSSASLPNGIVANGELVKHDNAVATRATSVSVNALNGSLVNRNEYNQQHSLKSDGDETEDVPREWSANAAATPLLPAIHTSGAGRTALLLAGCRVVWILQFSVIHKPQIRNPIT
MAPPIT interaction score (CG4884): 0.246

B5: Prosalpha7 (protein)
chain: MSTIGTGYDLSASQFSPDGRVFQIDYASKAVEKSGTVIGIRGKDAVVLAVEKIITSKLYEPDAGGRIFTIEKNIGMAVAGLVADGNFVADIARQEAANYRQQFEQAIPLKHLCHRVAGYVHAYTLYSAVRPFGLSIILASWDEVEGPQLYKIEPSGSSFGYFACASGKAKQLAKTEMEKLKMDMRTDELVESAGEIIYKVHDELKDKDFRFEMGLVGRVTGGLHLINPSELTEKARKAGDAANKDEDSDNETH
MAPPIT interaction score (CG4707): -0.137

B6: H2.0 (protein)
chain: MLLHESAASMEQSMPENLSTHMYGECEVNPTLAKCPDPVNVDHELPTKESCASTTIVSTSPTSATSTTKVKLSFSVDRLLGSEPEESHRQSSSSPSTKSCCDGSILACCSFPHCFSQANAESRRFGHATLPPTFTPTSSHTYPFVGLDKLFPGPYMDYKSVLRPTPIRAAEHAAPTYPTLATNALLRFHQHQKQQHQQHHHHQHHPKHLHQQHKPPPHNSTTASALLAPLHSLTSLQLTQQQQRFLGKTPQQLLDIAPTSPAAAAAATSQNGAHGHGGGNGQGNASAGSNGKRKRSWSRAVFSNLQRKGLEIQFQQQKYITKPDRRKLAARLNLTDAQVKVWFQNRRMKWRHTRENLKSGQEKQPSAVPESGGVFKTSTPSGDGTPQEALDYSSDSCSSVDLSEQADEDDNIEINVVE
MAPPIT interaction score (CG5708): 2.81 | MAPPIT interaction score (Polr3F): 2.33 | MAPPIT interaction score (hale): 0.405 | MAPPIT interaction score (pasi2): 2.43

B7: Rtca (protein)
chain: MDAEKMLEIDGSYLEGGGQALRNALSLSCILGKPVRVVKIRASRPSPGLSHQHLHGLNLLRDITNADVVGNYLLSSTVEFTPRTILDNTYRVETHTAASITLIYQMALPVLLFAGRPSRLIVSGGTNVDFAPPVEYMQEVLLPNLKHFGVSFDLKVQRYGFYPRGQGRCQLDVQPVTKLNSGKLVAFGRIKSVSGVAYCAGRLPVNIAIDMQQTAQREIHRLWPSQQCSIEPIKHSRQKAFHNGAGILMTVNTTSDVVLGASALGKKRIDGHVLGSEASCQLGDYMRKQVCVDDYMQDQLIIYMALAVGRSTMRTGKLTNHTRTAINVAEQMTGVKFDVAMEPGGQMLVSCKGLGHVNKLI
MAPPIT interaction score (CG4853): 1.6

B8: Ndg (protein)
chain: MPTFGSKLLACLLLSSVILVSGQFEHYLDSLRASELYEFEDGSLGSIHLLPKGDSETIVLQLEQPIHFYGEQYEQLYINTNGILTFNSEFPEYLNQPFPLEYASIAAFYSNVDTSFSDEGTSISLFESKEQSILDRASSLVRYAFSSQSEFEARQVIVATWRNVGYFDSKTDRLNTFQVALIANEQSTFVQFIYPDGGLNWLQGETAGLGLPDIRAQAGFVAEDGRFYTLNGSGSENARFLSESTNLGVPGVWLFEVAPIENEQNVRSPDNAESLTESPALALSCQAHAHQCHEKAECHDKAEGYCCVCGSGFYGNGKSCLANDQPIRVTGTLTGELNKQPVSEEAKLQSYVVTSEGRTYTTINPLTPELGAQLRLVLPLLTTVPWLFAKSVGGVANGYQLTGGVYTHVSRLQFDSGENLHVNQTFEGLNYWDQLSVKIEIYGEVPAVAADAVLILPDYVEEYTFERPGELKSVQVLNINITEEQRVLGLQVEQRILYRSCLRDDEADPSATKVLQKISKVALDYVERDQALRIGAMSKVGVTPESNACNDGTADCVENSVCVPYEDTYRCDCYHGFAAQLDERGVEVCLDIDECATGSHVCDENAVCDNTEGGFNCYCTEGFEGNGYRCLSNSTADNIEYPPAVEGQAEPTSEPSPNPSPYPDQGQDQEREREDDQYPQPNPYPYPEEQIPQHPDECYRCSKDADCYQGRCTCHEGFDGDGYTCTNICGHGEVWENGRCEPLLLERHDVDPLCDALGECRCPYGYELSEDSQRCTYVQEFDGERNADLIPCDVDENCHINATCNWYGQELRHICTCQPGFRGDGYNCDPISDDSCAIRPDICDVHADCVYEEHLGKSECQCQAGYTGNGFNCQLAAECQSAEHCGENAFCDDGVCRCQADFERDVSDRCVPAGRCGSVFCGSNAICKWDSAEGVQYCDCLDGYQGDALTGCTSKPLSCHVLNNCGIHATCEPTEDPANYECQCIAGFKGDGYVCIEEQNCLNNPTLCDMNAQCRSTNSGLVCVCNQGFFGNGSLCQERQHQDSDFLIVSQGVMIARVPLNGRNVRPISVAQMAIGLDKDCVEGRVYWGDISTKKIVSTKYDGTDLRPFITTDIESPEGIAIDVISRRLYWADSAKDTIEVASLDDPSLRAVIINKQLVNPRGIAVDPYREKLFWSDWDRESPKIEMSNLDGTGRELLLGKDDVTLPNSLVVLENSGEVCYADAGTKKVECIEPQNRQIRTISNELSYPFGITFTHDQFYWTDWTTKKVEIVDSLGARQTPIQPPFFGSHKMYGMTVVEQHCPQYQSPCQISNGGCTDSRLCLVNRQAPSGKSCKCTSASTGCTVLAPGY
MAPPIT interaction score (CG4860): -0.238

B9: rad50 (protein)
chain: MSSIESLSIQGIRSFGTYADDLQSIKFSSPVTLILGENGCGKTTVVECLKYALTGECPPGSDRGKSFVHDPKIFGLNEVLAQIKMQVRDRRGAQVSICRTMKVSKKRNKMSFETMDSTINFLTGAGQSKREKQDSLSGRSVDIDVAISDFMGVSKAIINNVLFCHQEDSSWPLDESKKLKEKFDAIFGITEYNKALDKIIKLRKEAMEELKIKEANIKHVAYLKQEMEVKTLNLQKAQRKCDAIKAQCSECEEEMKPIEARLVEIRNVEFEIGKYQAQKVEMDTKHKNCKDQISTLTLKIKKPFRGTLDELDQEISNFDQRMLEMRQKRTEVEGDLSQIKRSSVAEQEKLGTQDRKHCLAKQRHQSELACRAQLLKRVKEFCRELHIPIDCDLVEQPEKMGEVLRDIEAMIITKHCEITEIVEQNEKADRSRQVKIDELRIELTKSEQSVTAQEKQRESSKRESETLGVEIKKIETSMQDLKKLEKEINEVNELYESATKNIDQQAIKDAIARKKASIAENQIQFKKLDEQLTFLGSMAKLVAECSLKQKELDKKNQEVHRVRSRHSDHFGKLFKEPITCNYRRSMQVVYEKLRREIQELNEKANTQKLKEQSYEIKRKNLISDISRMEKELKDSEELIYQKCRSTPYDDLLERSKTTISKLQFDHGALKSSEALYKKYIQKMDEEPSCPLCHHNMTSDEACDLTSELTDEIQKLPDNITRAEKALKAEQIKYENLLQLKPTILKVKELKDSLPQKKEELKKVEELLGDSVSEYETLIALIGEPTHNMELANSMMGDMSLLDEALKDSARLTKDLDLQKGQLPASYDSSVSMDDLQAEKSKVSKELETERKELESAQNAVQQQMDALNRLREKKNSLKDRQIHLREGLQSLPQLKERLEKLNSFLTTVASEISELKAKIQPLKLNLRAAIEEKERLKKSESEKLAQLNSKYNSYKSTDHDIQRLNKEAEDYAKLDLRNEIKKLDEIIMASKDKLRKLEAEISLKTDELETIKTECSNQQTVERDLKDNRELKQLEDKEAKLRESCQVLDKQLGNLDFHSVSKEKVNLTKQRDKATVRKGELLGQLGEIHSQVNKLQREIDEPRFKESLKNFRKANYEIEVTRLCIEDLGQYRLALEWALIQFHSEKMEMINRLIREYWRKIYRGNDIDYIQVKTDEVSSDASADRRKTYNYRVVQSKNYSEIEMRGRCSAGQRVLASLIIRLALAETFSSNCGVLALDEPTTNLDRANINSLCEALNCIVEERQSQSNFMLIIITHDENFVSSLGKITSYHRVFRNEECKSVIRRVEAGPSKKALIDQ
MAPPIT interaction score (CG5174): 0.0423

B10: Jupiter (protein)
chain: MAAYAAFKHVELYNVGKAKKRVLRPPGGGSSDIFGSEMPQTPRNVKNRMASNIFAAEKDNGVKNNVRQGAHRFYFIGDAPRRGQKTVDSHSRLFGEPTRPITPGKNHMKSSIPFGQNTEAVAAQKLLTTNGHYNGKSGSVSSASSSVSSSTENLKMNSGSRSEGNPVTGEGYKVVANEYSQRQESSNGGTPVINKNRIPPGGYSSGLW
MAPPIT interaction score (CG4789): 0.553 | MAPPIT interaction score (PVRAP): -1.6
